Experimental findings from PubChem BioAssay (NCATS) are described below.

SMILES strings stand for the structures. Results filed as inconclusive are left out. Where a call stands in place of a potency, no number is given. Calls of active or inactive are those of the source. The call rests on the fitted dose curve.

This experiment can be described thus: Cytotoxicity counterscreen for inhibitors of SARS-CoV-2 cell entry (AID 1645845). Further: nearly all actives have a fitted effect of over 50% in size. As to conditions: cell viability (SARS-CoV-2 entry assay cells); series mostly up to 57.1 µM. Put shortly:
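ATP-content luminescence (ATPLite 1step, 15 min RT) read after 48 h compound exposure of Expi293F cells stably expressing human ACE2; normalized to cells-only wells and media-only wells.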
With `C=C1CCC2[C@](C)(CO)C(O)CC[C@]2(C)C1C/C=C1/C(=O)OCC1O` (stereo partly drawn), the Potency entry was “inactive”.

Turning to `O=C(Nc1cccc(C(F)(F)F)c1)c1cccc2cc(Oc3cc(CO)ncn3)ccc12`, the Potency result was “inactive”.

With `CO[C@H]1C[C@@H]2CC[C@@H](C)[C@@](O)(O2)C(=O)C(=O)N2CCCC[C@H]2C(=O)O[C@H]([C@H](C)C[C@@H]2CC[C@@H](OCCO)[C@H](OC)C2)CC(=O)[C@H](C)/C=C(/C)[C@@H](O)[C@@H](OC)C(=O)[C@H](C)C[C@H](C)/C=C\C=CC=C1C`, the Potency entry was “inactive”.
